High-throughput results: PubChem, several laboratories
Measles CPE = protection of cells from measles virus | 1.5% of 140,000 active | Measles virus-infected cells, CPE protection, absorbance | protection (pct of control), % at 4 µM; in the data active means protection mostly above about 24%, no sharp cut-off; inactive means mostly below about 26%
cytoskel mod = alters cytoskeleton assembly in HUVEC cells. HUVEC TNFa F-actin phalloidin imaging, high content. inhibition, % at 2 µM. 0.18% of 91,000 active;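 active means inhibition above the batch mean plus 3 SD and confirmed as a hit by visual image inspection, cut at about 30% in these data, passing the limit was not always enough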
Numbers without * were called inactive; x = not tested or not shown; + = active, no number. Only some compounds are listed: those with a hit (about 1.5% of all), similar ones and a draw of the others.

SMILES | Measles CPE | cytoskel mod
CCOC1(C(F)(F)F)NC(=O)N(Cc2ccc(OC)cc2)C1=O (stereo unspecified) | 34.1* | -8.7
CCn1c(SCC(=O)N/N=C/c2ccc(O)c(OC)c2)nc2ccccc21 | 23.9 | x
CC1CCCC(NC(=O)COC(=O)/C=C/c2ccc3c(c2)OCO3)C1C (stereo unspecified) | 14.8 | x
COc1ccc(CNC(=O)CSc2nc3ccc(N)cc3s2)cc1 | 11.9 | x
COC(=O)c1sc(NC(C)=O)c(C(=O)OC)c1C | 27.2 | 4.6
COCCCNC(=O)c1c(N)n(-c2cccc(S(N)(=O)=O)c2)c2nc3ccccc3nc12 | 41.7* | -7.6
Cc1ccc(S(=O)(=O)N(C)c2ccccc2C(=O)NC2CCCC2)cc1 | 8.8 | x
CCOC(=O)c1[nH]c2ccccc2c1NC(=O)c1cc(OC)c(OC)c(OC)c1 | x | 3.9
Cc1ccc2oc(-c3ccc(C)c(NC(=S)NC(=O)c4cccs4)c3)nc2c1 | 59.1* | x
COc1cccc(N(C(=O)Cn2nnc(-c3ccc(C)o3)n2)C(C(=O)NC(C)(C)C)c2cccs2)c1 (stereo unspecified) | 6.4 | -31.2
COc1ccc(C(=O)NCCSc2ccccc2)cc1 | 5.6 | x
CC(=O)Nc1ccc(NCC(O)COc2ccccc2)cc1 (stereo unspecified) | 5.0 | 19.6
CCN(CC(=O)NC(c1ccccc1)c1ccccc1)Cc1nc2ccccc2c(=O)[nH]1 | 20.8* | -32.1
CCC(C)c1ccc(NC(=S)NCc2cccnc2)cc1 (stereo unspecified) | 8.2 | x
C/C(Cn1nnc([N+](=O)[O-])n1)=N\NC(=O)c1cccc(Cl)c1 | 11.0 | 8.4
CCC(=O)NCCCOc1ccccc1 | 24.8 | -15.6
Cc1ccccc1CN1C(=O)C2(OCCCO2)c2ccccc21 | 2.5 | 64.5*
CCOC(=O)c1c(NC(=O)CSc2ncnc3ccccc23)sc(C(C)=O)c1C | 3.6 | x
Cc1cc(N2CCN(c3ccccc3)CC2)n2cc(-c3ccccc3)nc2n1 | 3.8 | -22.9
O=c1[nH]c2ccccc2n1CCC1CCCCC1 | 9.8 | -1.0
COc1ccc2c(c1)C1CC(C)(NC(=O)C1S(=O)(=O)c1ccc(F)cc1)O2 (stereo unspecified) | 68.5* | x
CC(C)c1ccccc1NC(=O)CCc1nc2ccccc2s1 | 6.0 | x
O=C(Nc1cccc(F)c1)c1cccnc1N1CCOCC1 | 23.7* | -70.8
COCCNC(=O)CN1CCN(Cc2cccc(Cl)c2)C1=O | 7.8 | -6.0
COc1ccc2c(c1)OC1(C)CC2C(C(=O)c2ccccc2OC)C(=O)N1 (stereo unspecified) | 31.0* | x
SMILES | Measles CPE | cytoskel mod
Cc1ccc(S(=O)(=O)c2cc(C#N)c(=O)[nH]c2N)cc1 | 21.7 | 62.4*
COc1ccc(C)cc1N1C(=N)/C(=C2/Nc3ccccc3S2)C(c2ccccc2)C1=O (stereo unspecified) | 3.5 | x
O=C1CC(c2ccc(Br)cc2)NC(c2ccc(Br)cc2)C1c1ccccc1 (stereo unspecified) | 53.0* | x
O=C1CN(C(=O)COC(=O)c2ccccc2NCc2ccco2)c2ccccc2N1 | 9.1 | -2.9
O=C(NN1CCOCC1)c1cc(-c2ccccc2)nc2ccccc12 | 7.6 | 30.6
O=C(Nc1ccc2c(c1)OCO2)c1ccncc1 | 26.3* | -22.5
C[n+]1cccc(CNC(=O)/C=N/O)c1 | + | 25.8
C/C(CCN1CCCCc2nc(C)c(C)cc21)=N\O[C@@H](C)CN1CCCCc2nc(C)c(C)cc21 | 6.1 | x
Nc1nc(CSCCO)nc(Nc2ccccc2)n1 | 32.5* | -5.6
CC(C)(C)c1ccc(-c2n[nH]c(=S)n2/N=C/c2ccncc2)cc1 | 4.6 | x
CCCCNC(=O)CSc1nc2ccccc2c(=O)n1CCNC(C)=O | 3.5 | 9.9
c1ccc2cc(CSCc3nc4ccccc4[nH]3)ccc2c1 | 2.5 | x
CC(C)OCCCNCC(O)c1ccccc1 (stereo unspecified) | 13.0 | x
CCOc1ccc(OCC)c(NC(=O)CCCN2C(=S)NC(C)(C)CC2C)c1 (stereo unspecified) | 6.4 | x
CN1CCN(C(=O)c2ccccc2NC(=O)c2cccs2)CC1 | 45.4* | 14.6
Cc1ccnc(N=Cc2c(O)ccc3oc4c(c23)CCCC4)c1 | 10.2 | x
COc1ccc(NC(=O)Cn2nnc(-c3ccccc3F)n2)cc1 | 49.0* | -22.4
Cc1ccc(S(=O)(=O)Cn2nnnc2C(C(C)C)N2CCN(C(=O)c3ccco3)CC2)cc1 (stereo unspecified) | x | -28.4
CC(CCc1ccccc1)NC(=O)COc1ccc(S(=O)(=O)N2CCOCC2)cc1[N+](=O)[O-] (stereo unspecified) | 7.1 | x
O=C(NNS(=O)(=O)c1ccc2ccccc2c1)NC1CCCCC1 | 51.9* | x
COc1ccc(OC)c(C(=O)c2coc3ccc(OC(C)=O)cc23)c1 | 7.8 | x
COc1ccc(N/C=C\C(=O)c2ccc3c(c2)OCO3)cc1 | 13.0 | -7.7
Nc1nc(SCC(=O)NCC2CCCO2)n[nH]1 (stereo unspecified) | 8.2 | 6.3
Nn1c(SCC(=O)NCCC2=CCCCC2)nnc1C(F)(F)F | 3.8 | 17.4
O=C(COC(=O)c1cccc(S(=O)(=O)N2CCc3ccccc32)c1)Nc1ncc(Cl)cc1Cl | 6.2 | x
SMILES | Measles CPE | cytoskel mod
CCCCOC(=O)Nc1nnc(COc2ccccc2)s1 | 4.9 | x
CON1C(=O)C(=O)N(OC)C2CCCCC21 (stereo unspecified) | 11.4 | 18.8
O=C1CC(c2cccc(Cl)c2)CC(O)=C1C=NC1CCCC1 (stereo unspecified) | 8.8 | x
O=C(Nc1ccc2nc[nH]c2c1)c1ccco1 | 52.7* | 31.1
O=C(NCc1ccccc1)c1cccc(NC(=O)c2ccco2)c1 | 3.5 | 4.5
Cc1nc(NCc2ccco2)c2c3c(sc2n1)CCC3 | 6.0 | 6.7
Cc1ccc(CSc2nc3c(c(N(C)C)n2)CCCC3)cc1 | 9.2 | -35.5
COc1ccc(Cl)cc1-c1nc(-c2ccc(NC(=O)c3cccs3)cc2)no1 | 33.0 | x
O=C(NCCC(=O)N1CCN(c2ncccn2)CC1)c1ccccc1Cl | 3.5 | 15.9
CCn1c(SC)nc2c(c1=O)SC(C)C2 (stereo unspecified) | 45.7* | x
O=C(COC(=O)/C=C/c1ccc2c(c1)OCO2)NC1CC1 | 25.8* | x
CC(C)NC(=O)COC(=O)c1cc(F)c(F)cc1Cl | 19.9 | -1.0
CC(=O)Nc1ccc(N(C)S(C)(=O)=O)cc1 | 39.5* | 11.4
COc1ccc(N=Cc2c(O)[nH]c3ccccc23)cc1 | 45.7* | 1.8
O=C(Nc1ccc(Cl)cc1)c1cccnc1N1CCCCC1 | 3.3 | -4.7
Cc1csc(-c2cnn(-c3ccccc3)c2NC(=O)c2cccc(C(F)(F)F)c2)n1 | 21.6* | -5.1
CC1(C)OC(=O)C(=NNc2ccc(Br)cc2)C(=O)O1 | 5.5 | x
O=C(NN1CCOCC1)c1cc(-c2cccc(Cl)c2)nc2ccccc12 | 42.6* | 3.4
COc1ccccc1-c1nnc(SCC(=O)NC2CCS(=O)(=O)C2)n1CCc1ccccc1 (stereo unspecified) | 58.8* | x
Cc1nc(C(F)(F)F)nc(Nc2ccc(N=Nc3ccccc3)cc2)c1C#N | 26.5 | x
CC(=O)Nc1ccc2nc(C)n(Cc3ccc(Cl)cc3)c(=O)c2c1 | 20.2 | -10.4
O=C(CC(c1ccccc1)c1ccccc1)OCn1nnc2ccccc2c1=O | 23.3 | 10.8
